Measurements reported in article PMC4336329 (PLoS ONE, 2015).
Screen size: about 310,000 compounds; about 14,000 (4.5%) showed an effect of 50% or more. Effects have a minus sign here. The sample as a whole holds a higher share of strong results than the screen did.

target: human ether-à-go-go-related gene (hERG) potassium channel (human, UniProt Q12809); experiment: primary screen, population patch clamp on CHO cells stably expressing hERG; higher = less effect of the substance
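Also: peak tail current of the secondary pulse compared with the same well before compound.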

Chain of human ether-à-go-go-related gene (hERG) potassium channel (Q12809 whole entry, looked up): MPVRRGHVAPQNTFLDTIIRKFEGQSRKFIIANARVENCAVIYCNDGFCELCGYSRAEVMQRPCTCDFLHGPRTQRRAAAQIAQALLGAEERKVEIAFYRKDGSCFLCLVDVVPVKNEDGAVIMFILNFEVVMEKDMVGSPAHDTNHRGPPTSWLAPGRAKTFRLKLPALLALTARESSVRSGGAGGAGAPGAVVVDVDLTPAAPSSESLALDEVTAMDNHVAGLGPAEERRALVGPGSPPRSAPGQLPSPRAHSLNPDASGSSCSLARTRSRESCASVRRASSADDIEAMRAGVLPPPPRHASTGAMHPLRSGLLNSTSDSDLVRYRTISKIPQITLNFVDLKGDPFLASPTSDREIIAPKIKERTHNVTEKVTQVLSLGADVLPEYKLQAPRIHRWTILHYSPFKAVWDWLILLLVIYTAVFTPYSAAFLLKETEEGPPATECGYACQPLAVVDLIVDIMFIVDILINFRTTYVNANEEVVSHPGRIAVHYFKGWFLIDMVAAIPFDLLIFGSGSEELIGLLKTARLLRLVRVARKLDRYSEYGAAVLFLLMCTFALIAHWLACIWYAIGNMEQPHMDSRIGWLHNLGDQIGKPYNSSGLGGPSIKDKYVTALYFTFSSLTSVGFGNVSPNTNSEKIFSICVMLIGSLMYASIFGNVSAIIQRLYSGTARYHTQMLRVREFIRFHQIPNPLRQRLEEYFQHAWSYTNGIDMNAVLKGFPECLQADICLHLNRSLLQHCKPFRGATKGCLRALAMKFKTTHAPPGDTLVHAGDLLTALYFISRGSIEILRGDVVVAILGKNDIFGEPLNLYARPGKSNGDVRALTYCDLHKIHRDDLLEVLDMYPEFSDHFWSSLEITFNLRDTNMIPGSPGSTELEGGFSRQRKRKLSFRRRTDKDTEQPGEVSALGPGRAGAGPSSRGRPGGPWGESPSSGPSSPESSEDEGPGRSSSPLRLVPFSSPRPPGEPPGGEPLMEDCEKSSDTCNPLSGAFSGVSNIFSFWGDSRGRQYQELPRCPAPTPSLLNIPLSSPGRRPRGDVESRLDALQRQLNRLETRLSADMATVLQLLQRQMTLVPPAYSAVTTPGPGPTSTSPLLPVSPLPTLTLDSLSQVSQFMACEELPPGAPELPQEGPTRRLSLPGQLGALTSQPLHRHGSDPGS

Row | SMILES | hERG current change (%, negative = inhibition) at 10uM [%]
1 | C#Cc1ccc([C@@H]2C=C(C(=O)N3CCOCC3)O[C@H](OCCCCO)C2)cc1 | 17.3
2 | COc1ccc2c(c1)C(=O)N(c1ccc(C)cc1C)C(=O)C2 | 7.6
3 | S=C(NCc1ccco1)Nc1ccc(Cl)cc1Cl | 8.1
4 | COc1ccc(C(C)=O)cc1COC(=O)c1ccc(S(=O)(=O)N(C)C)cc1 | -2.42
5 | CC(=O)N/C(=C\c1ccccc1)C(=O)OCc1ccc(F)cc1 | -0.974
6 | COc1cccc(CC(=O)OCC(=O)N2CCN(c3ccc(F)cc3)CC2)c1 | -60.6
7 | COc1ccc([C@@H]2[C@@H]3C(=O)N(C(C)(C)C)C(=O)[C@@H]3[C@]3(Cc4ccc(Cl)cc4)C(=O)N(c4ccc(Br)cc4)C(=O)N23)cc1 | 2.7
8 | COc1ccc(-c2c(C#Cc3ccsc3)c3ccccc3n2C)cc1 | -6.31
9 | Cc1cc(S(=O)(=O)NC(C)C)ccc1OCC(=O)N1CCN(Cc2ccc3c(c2)OCO3)CC1 | -27.6
10 | O=C(N/N=C/c1ccc(Cl)cc1)c1nc2ccc([N+](=O)[O-])cc2c(=O)[nH]1 | -27.3
11 | Cc1cccc(Nc2nc3c(S(=O)(=O)c4ccccc4)nnn3c3ccccc23)c1C | 12.6
12 | COc1ccc(CN2CCN(Cc3ccccc3OC)CC2)cc1.O=C(O)C(=O)O | 2.68
13 | Cc1ccccc1C(OCC(O)CN1CCN(CCO)CC1)c1ccccc1.O=C(O)C(=O)O (stereo not shown) | -12.1
14 | Cn1c2c(c(=O)n(C)c1=O)C(NC(=O)c1ccco1)(C(F)(F)F)C(=O)N2 (stereo not shown) | 16.3
15 | O=C(C1CCCN(S(=O)(=O)c2ccc(Br)s2)C1)N1CCN(c2ccccc2)CC1 (stereo not shown) | -63.8
16 | Cc1ccc2c(c1)c1c3n2CCN(CC#N)C3CCC1 (stereo not shown) | 2.24
17 | O=C(CN1CCN(S(=O)(=O)c2ccc(Br)cc2)CC1)Nc1ccc(F)cc1 | -67.8
18 | CN(C)CCCNC(=O)c1cc2c3ccccc3n(C)c2s1 | -40.1
19 | Cc1ccc2c(c1)C(c1ccccc1)=NCC(=O)N2 | -12.8
20 | COc1ccc(-c2nc3c(s2)CN(S(C)(=O)=O)CC3)cc1OC | 15.2
21 | CCC(=O)Nc1ccccc1C(=O)OCc1ccc(C(=O)c2ccccc2)cc1 | -16.1
22 | CCc1ccccc1OCCCN1CCCC1.O=C(O)C(=O)O | -17.6
23 | CCC(NC(=O)c1cc(COc2cncc(Cl)c2)on1)c1ccncc1 (stereo not shown) | 8.75
24 | C/C=C(/C)C(=O)O[C@@H]1c2c(ccc3ccc(=O)oc23)O[C@@H]1C(C)(C)OC(=O)/C(C)=C\C | -0.936
25 | CCN1/C(=C/c2ccc3cccc(C)c3[n+]2CC)Sc2ccccc21.[I-] | -75
26 | O=C(CN1CCN(S(=O)(=O)c2ccc(Cl)s2)CC1)N1CCOCC1 | 14.4
27 | COCC(=O)Nc1cc(=O)n(C)c(=O)n1C | 4.94
28 | COC(=O)c1ccc(NC(=O)N2CCC(O)(c3cccnc3)CC2)cc1 | 9.11

Row | SMILES | hERG current change (%, negative = inhibition) at 10uM [%]
29 | Cc1cc(=O)oc2cc(OC(C)C(=O)NC3CCCC3)ccc12 (stereo not shown) | -33.4
30 | COc1cc2c(C(=O)N3CCN(C4CCCCC4)CC3)cn(CC(C)C)c(=O)c2cc1OC | -63.3
31 | CCC(C)n1c(=N)c(C#N)cc2c(=O)n3cccc(C)c3nc21 (stereo not shown) | -66.9
32 | CCC(=O)Nc1cc(-c2nn(C)c(=O)c3ccccc23)ccc1OC | -11.4
33 | N#Cc1ccc(NCC(=O)N2CCN(S(=O)(=O)c3ccccc3)CC2)cc1 | -70.2
34 | COC(=O)c1ccc2c(C)c(C(C)(C)O)[nH]c2c1 | 10.3
35 | N#Cc1nc(Cc2cccc3ccccc23)oc1NCCN1CCCCC1 | -60.3
36 | O=[N+]([O-])c1ccc(N(CC2CO2)S(=O)(=O)c2ccccc2)cc1 (stereo not shown) | -43.9
37 | O=C(Nc1ccc(Cl)cc1)N1CCN(Cc2ccc3c(c2)OCO3)CC1 | -27.6
38 | CCc1ccccc1NC(=O)CN1CCN(C(=O)CCC(=O)N2CCC(c3ccccc3)=N2)CC1 | -58
39 | CCc1ccc(NC(=O)CSC2=C(C#N)C(c3ccco3)C3=C(CCCC3=O)N2)cc1 (stereo not shown) | -1.71
40 | Cc1cccc(NC(=S)N(CCCN(C)C)Cc2cc3cc4c(cc3[nH]c2=O)OCO4)c1 | -52.7
41 | Cc1ccc(N2CCN(CC(O)COc3cccc4ccccc34)CC2)cc1 (stereo not shown) | -25.1
42 | CN1CCN(S(=O)(=O)c2cccc(C(=O)Nc3cc(Cl)ccc3N3CCOCC3)c2)CC1 | -42.3
43 | O=C(Nc1nc2ccccc2n1CCN1CCOCC1)c1ccccc1 | -6.69
44 | Cc1cccc(NC(=O)CSc2nnc(-c3cc(C)[nH]n3)n2N)c1 | -29.1
45 | CCc1noc(C)c1C(=O)N1CCOCC1 | 14.4
46 | O=C(c1ccc2c(c1)OCO2)N(c1ccc(Cl)cc1)C1C=CS(=O)(=O)C1 (stereo not shown) | -16.8
47 | Cc1ccnc(NC(=O)c2cc3ccccc3oc2=O)c1 | 8.47
48 | COc1ccc(OC)c(CNc2ccc(F)c(Cl)c2)c1 | 2.7
49 | CCN1CC(CN(C)Cc2nc(-c3cccs3)no2)CC1=O (stereo not shown) | 3.65
50 | Cc1ccc(-c2nc(C#N)c(NCCCn3ccnc3)o2)cc1 | -21.9
51 | COc1ccc(C[C@H]2NC[C@H](O)[C@H]2OC(C)=O)cc1 | 5.98
52 | Cc1cccc(N2CCN(S(=O)(=O)c3ccc4c(c3)NC(=O)C(C)S4)CC2)c1C (stereo not shown) | -2.54
53 | Cn1nc(-c2ccc(C(=O)NC3CCCCC3)cc2)c2ccccc2c1=O | -52.4
54 | CCOc1cc(/C=N/NC(=O)c2nn(C)cc2Br)ccc1OCc1ccccc1 | 5.59
55 | Cc1onc(-c2c(Cl)cccc2Cl)c1C(=O)N1CCN(c2ccccc2F)CC1 | 7.58
